Target: T1, GST-Ap-NF-kB RHD (Exaiptasia pallida (Aiptasia), UniProt A0A913YAJ5 2-422)
T1 sequence: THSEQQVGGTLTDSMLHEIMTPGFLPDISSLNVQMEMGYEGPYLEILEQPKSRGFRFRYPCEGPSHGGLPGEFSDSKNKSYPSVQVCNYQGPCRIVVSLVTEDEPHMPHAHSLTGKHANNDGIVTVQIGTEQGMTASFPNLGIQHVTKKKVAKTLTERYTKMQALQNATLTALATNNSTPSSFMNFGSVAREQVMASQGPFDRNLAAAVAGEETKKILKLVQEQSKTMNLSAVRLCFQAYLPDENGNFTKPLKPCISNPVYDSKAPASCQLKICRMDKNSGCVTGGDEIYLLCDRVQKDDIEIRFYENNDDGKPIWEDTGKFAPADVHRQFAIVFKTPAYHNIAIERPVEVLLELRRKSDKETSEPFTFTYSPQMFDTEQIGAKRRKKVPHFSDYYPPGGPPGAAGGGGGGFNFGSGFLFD
Assay: protein-binding microarray (PBM); PBM: ~300 nM protein, 6 mM HEPES pH 7.8, 80 mM KCl, 0.5 mM EDTA, 0.5 mM EGTA, 6% glycerol, 35 ng/ul poly-dIdC, 1% milk, 1 h, room temperature; Ap Aiptasia and Nv Nematostella (sea anemones) / Co Capsaspora / Aq Amphimedon (sponge) / Dm Drosophila / Hu human; RHD is the Rel homology domain; high values mean tight binding
Conditions: dsDNA, one strand shown

Sequence | binding signal [z-score]
CCGATTAACATCAAGGGGGAAAATGATGTTAATCGGGTCTTGATTCGCTTGACGCTGCTG | 6.85
CCGATTAACATCAGGATACCCCCTGATGTTAATCGGGTCTTGATTCGCTTGACGCTGCTG | 7.7
CCGATTAACATCACCAAATCCCCTGATGTTAATCGGGTCTTGATTCGCTTGACGCTGCTG | 6.97
CCGATTAACATCAGGGGCCCCCCTGATGTTAATCGGGTCTTGATTCGCTTGACGCTGCTG | 7.09
CCGATTAACATCAGGACTCCCCCTGATGTTAATCGGGTCTTGATTCGCTTGACGCTGCTG | 8.82
CCGATTAACATCAAAACTTCCCCTGATGTTAATCGGGTCTTGATTCGCTTGACGCTGCTG | 8.71
CCGATTAACATCAGGGGAACGCATGATGTTAATCGGGTCTTGATTCGCTTGACGCTGCTG | 5.31
CCGATTAACATCAGGGGACTCCATGATGTTAATCGGGTCTTGATTCGCTTGACGCTGCTG | 6.58
CCGATTAACATCAATTCCCCAGGTGATGTTAATCGGGTCTTGATTCGCTTGACGCTGCTG | 5.33
CCGATTAACATCAGGGGAAGACCTGATGTTAATCGGGTCTTGATTCGCTTGACGCTGCTG | 5.91
CCGATTAACATCAGGGCGCCCCCTGATGTTAATCGGGTCTTGATTCGCTTGACGCTGCTG | 6.07

Target: T2, GST-Nv-NF-kB (Cys allele) (Nematostella vectensis, UniProt E5G601 2-411)
T2 sequence: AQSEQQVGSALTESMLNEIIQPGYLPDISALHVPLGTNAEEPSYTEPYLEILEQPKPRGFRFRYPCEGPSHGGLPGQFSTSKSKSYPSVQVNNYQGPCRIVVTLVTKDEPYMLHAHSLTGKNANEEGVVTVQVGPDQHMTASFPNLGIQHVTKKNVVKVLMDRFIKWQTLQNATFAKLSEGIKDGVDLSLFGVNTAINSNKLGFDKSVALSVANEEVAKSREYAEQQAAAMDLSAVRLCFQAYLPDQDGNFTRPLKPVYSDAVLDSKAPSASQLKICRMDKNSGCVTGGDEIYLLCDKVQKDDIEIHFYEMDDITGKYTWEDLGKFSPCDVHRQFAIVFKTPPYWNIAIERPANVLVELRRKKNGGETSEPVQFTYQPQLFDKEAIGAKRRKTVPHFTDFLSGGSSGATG
Assay: as above
Conditions: dsDNA, one strand shown

Sequence | binding signal [z-score]
CCGATTAACATCAGGGGATTTGATGATGTTAATCGGGTCTTGATTCGCTTGACGCTGCTG | 6.28
CCGATTAACATCAAAAATCCCCTTGATGTTAATCGGGTCTTGATTCGCTTGACGCTGCTG | 12.3
CCGATTAACATCAGGGGGAGTAATGATGTTAATCGGGTCTTGATTCGCTTGACGCTGCTG | 4.54
CCGATTAACATCACTCATCCCCGTGATGTTAATCGGGTCTTGATTCGCTTGACGCTGCTG | 3.17
CCGATTAACATCAGAATTCCCCATGATGTTAATCGGGTCTTGATTCGCTTGACGCTGCTG | 10.3
CCGATTAACATCAATCCTCCCCCTGATGTTAATCGGGTCTTGATTCGCTTGACGCTGCTG | 4.44
CCGATTAACATCACCCTTCCCCCTGATGTTAATCGGGTCTTGATTCGCTTGACGCTGCTG | 4.49
CCGATTAACATCAGGGGACTCACTGATGTTAATCGGGTCTTGATTCGCTTGACGCTGCTG | 4.13
CCGATTAACATCAGGGGGATTAATGATGTTAATCGGGTCTTGATTCGCTTGACGCTGCTG | 6.39
CCGATTAACATCAGGGGGATAACTGATGTTAATCGGGTCTTGATTCGCTTGACGCTGCTG | 4.96
CCGATTAACATCACGATTTCCCCTGATGTTAATCGGGTCTTGATTCGCTTGACGCTGCTG | 7.92
CCGATTAACATCAAAATACTCCCTGATGTTAATCGGGTCTTGATTCGCTTGACGCTGCTG | 4.6
CCGATTAACATCAGGGGAATTTATGATGTTAATCGGGTCTTGATTCGCTTGACGCTGCTG | 11.9
CCGATTAACATCAGGGGGTTCCATGATGTTAATCGGGTCTTGATTCGCTTGACGCTGCTG | 5.3
CCGATTAACATCAGGGGGATTCATGATGTTAATCGGGTCTTGATTCGCTTGACGCTGCTG | 7.43
CCGATTAACATCACACAACCCCCTGATGTTAATCGGGTCTTGATTCGCTTGACGCTGCTG | 3.73
CCGATTAACATCAATACTTCCCCTGATGTTAATCGGGTCTTGATTCGCTTGACGCTGCTG | 7.52
CCGATTAACATCAAGATTTCCCATGATGTTAATCGGGTCTTGATTCGCTTGACGCTGCTG | 4.42
CCGATTAACATCAAATTGTCCCCTGATGTTAATCGGGTCTTGATTCGCTTGACGCTGCTG | 5.87
CCGATTAACATCAGGGTATTTTATGATGTTAATCGGGTCTTGATTCGCTTGACGCTGCTG | 8.31

Sequence | binding signal [z-score]
CCGATTAACATCACAATCCCCCCTGATGTTAATCGGGTCTTGATTCGCTTGACGCTGCTG | 5.61
CCGATTAACATCAGGGGAGTTACTGATGTTAATCGGGTCTTGATTCGCTTGACGCTGCTG | 4.25
CCGATTAACATCAGGGGGAAGAATGATGTTAATCGGGTCTTGATTCGCTTGACGCTGCTG | 6.3
CCGATTAACATCAGGGCCTCCCCTGATGTTAATCGGGTCTTGATTCGCTTGACGCTGCTG | 4.43
CCGATTAACATCAAAGTCCCCCTTGATGTTAATCGGGTCTTGATTCGCTTGACGCTGCTG | 6.84
CCGATTAACATCAGGGGGGTTAATGATGTTAATCGGGTCTTGATTCGCTTGACGCTGCTG | 4.44
CCGATTAACATCAACTTCCCCCCTGATGTTAATCGGGTCTTGATTCGCTTGACGCTGCTG | 6.37
CCGATTAACATCAGGGGGCTATATGATGTTAATCGGGTCTTGATTCGCTTGACGCTGCTG | 3.23
CCGATTAACATCAAGGGGGAAAATGATGTTAATCGGGTCTTGATTCGCTTGACGCTGCTG | 6.58
CCGATTAACATCAGGATACCCCCTGATGTTAATCGGGTCTTGATTCGCTTGACGCTGCTG | 4.68
CCGATTAACATCACCAAATCCCCTGATGTTAATCGGGTCTTGATTCGCTTGACGCTGCTG | 6.55
CCGATTAACATCAGGGGCCCCCCTGATGTTAATCGGGTCTTGATTCGCTTGACGCTGCTG | 3.78
CCGATTAACATCAGGACTCCCCCTGATGTTAATCGGGTCTTGATTCGCTTGACGCTGCTG | 7.17
CCGATTAACATCAAAACTTCCCCTGATGTTAATCGGGTCTTGATTCGCTTGACGCTGCTG | 10.4
CCGATTAACATCAGGGGAACGCATGATGTTAATCGGGTCTTGATTCGCTTGACGCTGCTG | 5.4
CCGATTAACATCAGGGGACTCCATGATGTTAATCGGGTCTTGATTCGCTTGACGCTGCTG | 4.64
CCGATTAACATCAATTCCCCAGGTGATGTTAATCGGGTCTTGATTCGCTTGACGCTGCTG | 5.44
CCGATTAACATCAGGGGAAGACCTGATGTTAATCGGGTCTTGATTCGCTTGACGCTGCTG | 7.98
CCGATTAACATCAGGGCGCCCCCTGATGTTAATCGGGTCTTGATTCGCTTGACGCTGCTG | 4.59

— article PMC5700166
